Experimental findings from PubChem BioAssay (NCATS) are described below.

A number with no mark means an inactive call.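 The calls were made as follows: active = compounds whose dose series gives a full or clear partial fitted curve of increased nuclear translocation; inconclusive = weak partial curve or effect only at the top dose; inactive = no dose-dependent translocation response.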
Potency is read from the fitted curve at half-maximal effect.

For this assay, the target named is Glucocorticoid receptor (Homo sapiens) (UniProt P04150). Description: GR-GFP Redistribution (AID 450). The following applies: U2OS GR-GFP nuclear translocation, laser cytometry, 2 h; series mostly up to 20.6 µM.
Chain of Glucocorticoid receptor (Homo sapiens) (P04150 whole entry, looked up): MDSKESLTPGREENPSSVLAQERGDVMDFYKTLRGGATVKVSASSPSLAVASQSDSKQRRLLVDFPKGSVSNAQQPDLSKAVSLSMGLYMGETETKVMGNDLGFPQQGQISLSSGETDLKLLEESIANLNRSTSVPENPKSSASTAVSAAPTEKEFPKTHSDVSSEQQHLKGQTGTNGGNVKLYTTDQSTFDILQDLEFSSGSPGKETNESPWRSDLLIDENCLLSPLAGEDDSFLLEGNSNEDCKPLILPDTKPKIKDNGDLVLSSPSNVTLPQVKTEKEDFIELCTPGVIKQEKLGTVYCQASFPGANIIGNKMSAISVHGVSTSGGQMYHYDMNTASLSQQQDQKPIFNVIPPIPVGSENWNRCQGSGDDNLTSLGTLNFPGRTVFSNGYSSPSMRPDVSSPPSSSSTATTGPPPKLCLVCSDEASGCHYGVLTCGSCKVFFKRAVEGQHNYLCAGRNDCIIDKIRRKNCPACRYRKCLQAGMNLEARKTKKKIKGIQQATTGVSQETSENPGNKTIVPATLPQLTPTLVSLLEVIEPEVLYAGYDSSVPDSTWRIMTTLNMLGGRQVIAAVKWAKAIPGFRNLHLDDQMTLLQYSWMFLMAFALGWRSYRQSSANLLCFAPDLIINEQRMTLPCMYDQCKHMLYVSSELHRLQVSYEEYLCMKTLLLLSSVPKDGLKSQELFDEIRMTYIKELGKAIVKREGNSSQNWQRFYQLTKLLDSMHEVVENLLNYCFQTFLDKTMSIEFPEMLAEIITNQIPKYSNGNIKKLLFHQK
Take `O=S(=O)(O)c1nc2ccccc2n1Cc1ccc(Cl)cc1Cl`: the Potency is more than 20.6 µM.

As for `COc1ccccc1C(=O)N1CCCC1(C#N)c1ccccc1` (stereo not given), the Potency was more than 20.6 µM.

As to `Cc1ccc(C2/C(=C(/O)c3cnn(-c4ccccc4)c3C)C(=O)C(=O)N2CCN2CCOCC2)o1` (stereo not given), the Potency was more than 20.6 µM.

Turning to `COc1ccc(C(=O)N2CCCC(c3ccccc3)C2)cc1` (stereo not given), the Potency is more than 20.6 µM.

`CC(C)OC(=O)[C@H]1[C@H](c2ccc(Cl)cc2)[C@@](C#N)(C(N)=O)[C@@H]2C=CC(C(N)=O)=CN21`: the Potency is more than 20.6 µM.

On to `CCN(CC)CCCC1(CN)OCCc2ccccc21` (stereo not given), for which the Potency is more than 20.6 µM.

For the compound `N=c1ncn(CC(O)CN2CCOCC2)c2nc(N3CCOCC3)[nH]c12` (stereo not given), the Potency is more than 20.6 µM.

As to `Cc1nn(CCO)c2c1C(=O)CCC2`, the Potency is more than 20.6 µM.

With `CC(C)CCNc1nc2c(cc1C#N)COC(C)(C)C2`, the Potency is more than 20.6 µM.

For `CCCCCOc1ccccc1C(=O)NCC(=O)O`, the Potency is more than 20.6 µM.

For the compound `COCc1[nH]nc2c1C(c1ccccc1OC)C(C#N)=C(N)O2` (stereo not given), the Potency is more than 20.6 µM.

Turning to `CSc1nnc(C)c(=O)[nH]1`, the Potency is more than 20.6 µM.

Consider `COCCCn1c2nc3ccccc3nc2c2c(=O)n(CC3CCCO3)cnc21` (stereo not given), for which the Potency is more than 20.6 µM.

As for `CC1(C(=O)CSc2n[nH]c(-c3ccccc3Cl)n2)CCC(=O)O1` (stereo not given), the Potency is more than 20.6 µM.

As to `CCCC(=O)Nc1sc2c(c1C#N)CCCC2`, the Potency was more than 20.6 µM.

With `Cc1nc2ccccc2cc1O`, the Potency is more than 20.6 µM.

As to `Nc1ccc2oc3ncccc3c(=O)c2c1`, the Potency is more than 20.6 µM.

As to `CCN(CC)CCN1C(=O)C(=O)/C(=C(/O)c2ccc(OC)cc2)C1c1ccco1` (stereo not given), the Potency was more than 20.6 µM.

Turning to `Cc1cc2ccccc2cc(C)c1=O`, the Potency is more than 20.6 µM.

Take `CCC(=O)Nc1cccc(-c2nnc(SCC(=O)NCc3ccco3)n2C)c1`: the Potency was more than 20.6 µM.

Take `Cc1c(C(=O)O)c(=S)sn1CCOc1ccccc1`: the Potency was more than 20.6 µM.

Turning to `CCOC(=O)CSc1nc(-c2ccncc2)ccc1C#N`, the Potency was more than 20.6 µM.

In the case of `O=C1C2ON(c3ccccc3)C(c3cccnc3)C2C(=O)N1c1ccc(Cl)c(Cl)c1` (stereo not given), the Potency was more than 20.6 µM.

As to `c1ccc(SCc2nc3ccccc3[nH]2)nc1`, the Potency is more than 20.6 µM.

With `Cc1cc(C)nc(NC2=NCC(=O)N2c2ccccc2)n1`, the Potency was more than 20.6 µM.

For the compound `Cc1ccccc1COc1ccc(/C(O)=C2/C(=O)C(=O)N(CCCn3ccnc3)C2c2ccco2)cc1` (stereo not given), the Potency is more than 20.6 µM.

As to `CC1(C)Cc2c(c(-c3ccccc3)nc3[nH][nH]c(=O)c23)CO1`, the Potency is more than 20.6 µM.

With `CCn1cc(C(=O)NCC2CCCO2)c(=O)c2cc(F)c(N3CCN(C)CC3)cc21` (stereo not given), the Potency is more than 20.6 µM.

On to `O=C(c1ccccc1)c1cc(-c2ccccc2)on1`, for which the Potency was more than 20.6 µM.

As for `COc1ccc(C2NC3=C(CCC3)C3(C#N)C(OC)(OC)N=C(N)C23C#N)cc1` (stereo not given), the Potency is more than 20.6 µM.

With `OCCNC1=NCCN1`, the Potency was more than 20.6 µM.

For `COC(=O)c1ccc(C2/C(=C(/O)c3ccc(OC)cc3)C(=O)C(=O)N2Cc2ccco2)cc1` (stereo not given), the Potency is more than 20.6 µM.

With `Cc1cc(C)n2c3c(c(C#N)c2n1)CC(C)(C)OC3`, the Potency was more than 20.6 µM.

On to `CCOC(=O)C(NC=O)(NC(C)(C)C)C(=O)OCC`, for which the Potency is more than 20.6 µM.

On to `Cc1cc(=O)oc(C)c1C(=O)N1CCN(Cc2ccc3c(c2)OCO3)CC1`, for which the Potency is more than 20.6 µM.

With `C=CCOc1ccc(/C(O)=C2/C(=O)C(=O)N(CCCN3CCOCC3)C2c2ccc(OC)cc2)cc1` (stereo not given), the Potency is more than 20.6 µM.

In the case of `C=COC(=O)CSc1nc(-c2cccs2)ccc1C#N`, the Potency is more than 20.6 µM.

Take `CN1CCN(Cc2c(O)ccc3c(-c4ccccc4)cc(=O)oc23)CC1`: the Potency was more than 20.6 µM.

With `COc1ccc(OC)c(C2/C(=C(\O)c3ccc(OC)c(Cl)c3)C(=O)C(=O)N2CCN(C)C)c1` (stereo not given), the Potency was more than 20.6 µM.

On to `CCc1[nH]c(=O)c(C#N)c2c1CCCC2`, for which the Potency was more than 20.6 µM.
